A549 viability: A549 cytotoxicity, counter-screen for Nrf2 inhibitors; A549 ARE-Fluc cells, CellTiter-Fluor viability, 18-24 h; Potency, µM (series often up to 46 µM), without a hit: at the highest dose activity change, negative = cytotoxicity, most hits filed as inhibitors; hit rate 0.16% among 390,000; further: on the % scale 0 is the no-effect control and ±100 the full control effect
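A549 ARE_Fluc cells in 5% FBS OPTI-MEM were exposed to compounds in concentration-response for 18-24 h at 37 deg C. Viability was read by CellTiter-Fluor fluorescence (Ex 405/Em 525) after 30 min, before the luciferase read.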
S2 tox: cell viability loss in ATXN counter-screen; S2 cells (HEK-293 line with an ATXN2-luciferase reporter) viability, CellTiter-Fluor protease fluorescence, 24 h; hit rate 0.49% among 400,000; Potency, µM (highest dose often 56.7 µM), hits mostly cytotoxic; further: nearly all actives have a fitted effect of over 40% in size
Nrf2 block: Nrf2 pathway inhibition | A549 ARE-Fluc reporter, luciferase luminescence, 18-24 h | Potency, µM (highest dose often 46 µM), for the others: top-dose activity change, negative = inhibition, hits mostly inhibitors | hit rate 2.1% among 360,000; further: on the % scale 0 is the no-effect control and ±100 the full control effect; nearly all actives have a fitted effect of over 60% in size
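Concentration-response testing used A549 ARE_Fluc cells at 5000 cells/well. Following an 18-24 h compound incubation, viability was read by fluorescence (Ex 405/Em 525) and luciferase output by luminescence.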
ATXN2 expr inh: ATXN2 expression inhibition. HEK-293 ATXN2-luciferase reporter, luminescence, 24 h. hit rate 0.72% among 360,000. Potency, µM (top dose mostly 57 µM), inactives show at the top dose activity change, negative = inhibition, actives largely listed as inhibitors; further: on the % scale 0 is the no-effect control and ±100 the full control effect; nearly all actives have a fitted effect of over 55% in size
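ATXN2-luciferase reporter cells (luciferase flanked by upstream and downstream ATXN2 gene portions) were treated 24 h at 37 °C with compounds at up to 57 uM. SteadyGlo luminescence gave expression; GF-AFC fluorescence gave viability.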
HepG2 tox: HepG2 cytotoxicity, counter-screen for TGF-b inhibitors; HepG2 CAGA-GFP viability, ATP luminescence, 18 h; Potency, µM (titrated, usually from 46.1 µM), inactives show top-dose activity change, negative = cytotoxicity, most hits filed as cytotoxic; hit rate 0.76% among 410,000
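CellTiter-Glo luminescence gave cytotoxicity after 18 hours at 37 degrees C. The cells were HepG2 CAGA-GFP in 1% FBS DMEM, stimulated with 500 pg/mL TGF-beta after compound addition. %Activity was normalised to no-cell wells (complete cell-killing) and DMSO (no toxicity), and curves were fitted and classified.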
TGFb SMAD3 inh: blocks TGF-b signaling. Potency, µM (series often up to 46.1 µM), inactives show at the top dose activity, negative = inhibition, hits mostly inhibitors. hit rate 1.2% among 410,000. HepG2 CAGA-GFP TGF-b/SMAD3 reporter, GFP fluorescence, 18 h; TGF-beta stimulated, 500 pg/mL final; further: on the % scale 0 is the no-effect control and ±100 the full control effect; nearly all actives have a fitted effect of over 65% in size
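Inhibition was scored as loss of TGF-beta-induced (500 pg/mL final, 18 hours, 37 degrees C) GFP in HEPG2 cells carrying a CAGA-GFP reporter, in DMEM with 1% FBS. Well GFP was summed per cell; Activity was normalised to unstimulated and stimulated DMSO wells, then concentration-response fitting.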
Starred values were filed as active, the others as inactive; [ ] = remark or other dose. An excerpt weighted towards active compounds, which were near 3.8% of everything screened. The call rests on the fitted dose curve; in most records, active means well fitted curve in the direction sought with a large enough effect; inconclusive means small, poorly fitted or top-dose-only effect, or another doubt; inactive means no such curve, though single readings can be large; an effect the other way counts as inactive or inconclusive. Potency means the concentration at half of the fitted maximal effect.

What do the screens show for `Cc1c(C(=O)NCc2ccccc2)sc2nc3n(c(=O)c12)CCC3`?
A549 viability: 4.7%; Nrf2 block: 2.3%; HepG2 tox: -85.8%; TGFb SMAD3 inh: 7.0%

How did CC(C)(C)OC(=O)N1CCC(c2c(C(=O)NC3CCCCC3)cnn2-c2cccc(Cl)c2)CC1 do in these assays?
A549 viability: -10.0%; Nrf2 block: inconclusive; HepG2 tox: 4.0%; TGFb SMAD3 inh: 17.8µM*

How did O=C(Nc1ccccc1N1CCN(C(=O)c2ccccc2)CC1)c1ccc([N+](=O)[O-])o1 do in these assays?
A549 viability: -3.2%; S2 tox: inactive; Nrf2 block: -3.4%; ATXN2 expr inh: -27.3%; HepG2 tox: -198.0%; TGFb SMAD3 inh: 11.2µM*

What do the screens show for `Cc1oc2ccc(O)c(CN(C)Cc3ccccc3)c2c1C(=O)Nc1cccc(Cl)c1C`?
A549 viability: -8.7%; Nrf2 block: 4.0%; HepG2 tox: -38.7%; TGFb SMAD3 inh: -29.1%

Results for COCCNC(=O)c1cc2c(s1)-c1ccc(Cl)cc1SC2 ?
A549 viability: 0.2%; S2 tox: inactive; Nrf2 block: inconclusive; ATXN2 expr inh: 6.1%; HepG2 tox: -16.5%; TGFb SMAD3 inh: -28.3%

What do the screens show for `Cc1ccc(CNC(=O)c2cc(C3CC3)nc3c2c(C)nn3-c2cccc(Cl)c2C)cc1`?
A549 viability: 1.1%; S2 tox: inactive; Nrf2 block: inconclusive; ATXN2 expr inh: 5.1%; HepG2 tox: 4.6%; TGFb SMAD3 inh: 0.0%

What do the screens show for `CCc1c(C)sc2c1CCN(Cc1cccc(OC)c1)C2c1ccccc1` (centres undefined)?
A549 viability: inconclusive; S2 tox: inconclusive; ATXN2 expr inh: -25.1%; HepG2 tox: -7.2%; TGFb SMAD3 inh: inconclusive

Results for O=C(Nc1ccc(C(F)(F)F)cc1)c1csc(-c2ccncc2)n1 ?
A549 viability: -10.6%; S2 tox: inactive; Nrf2 block: 18.4µM*; ATXN2 expr inh: -27.2%; HepG2 tox: -28.8%; TGFb SMAD3 inh: -16.9%

How did O=C(O)CCCCCCCCCCCNC(=O)NC12CC3CC(CC(C3)C1)C2 do in these assays?
A549 viability: -2.8%; S2 tox: inactive; Nrf2 block: -2.0%; ATXN2 expr inh: 5.1%; HepG2 tox: 0.6%; TGFb SMAD3 inh: 13.6%

How did CSc1ccc(NC(=O)Nc2cccn(Cc3ccccc3)c2=O)cc1 do in these assays?
A549 viability: inconclusive; S2 tox: inactive; Nrf2 block: 11.6µM*; ATXN2 expr inh: 0.6%; HepG2 tox: -19.4%; TGFb SMAD3 inh: 0.0%

What do the screens show for `Cc1ccc2nc(-c3cc(-c4ccccc4)no3)cn2c1`?
A549 viability: 9.2%; S2 tox: inactive; Nrf2 block: inconclusive; ATXN2 expr inh: 3.55µM*; HepG2 tox: -14.5%; TGFb SMAD3 inh: -6.5%

How did C=CC(c1ccccc1)C(C(=O)c1ccccc1)N(C)C (centres undefined) do in these assays?
A549 viability: 1.5%; S2 tox: inconclusive; Nrf2 block: 0.2%; ATXN2 expr inh: 5.5%[11.3 µM]; HepG2 tox: 1.5%; TGFb SMAD3 inh: 1.3%

What do the screens show for `O=C(CSc1ncnc2c1cnn2-c1ccc(F)cc1)NCC1CCCO1` (centres undefined)?
A549 viability: -5.0%; S2 tox: inactive; Nrf2 block: inconclusive; ATXN2 expr inh: -35.4%; HepG2 tox: -2.8%; TGFb SMAD3 inh: -15.1%

What do the screens show for `Cc1ccc(-n2ncc(C(=O)NCc3cccs3)c2C2CCN(C(=O)OC(C)(C)C)CC2)cc1C`?
A549 viability: -20.3%; Nrf2 block: 20.6µM*; HepG2 tox: -19.3%; TGFb SMAD3 inh: inconclusive

How did CCOC(=O)CC(NC(=O)CCc1c(C)nc2c(-c3ccccc3)c(C)nn2c1C)c1ccc(OC(C)C)cc1 (centres undefined) do in these assays?
A549 viability: -12.7%; Nrf2 block: inconclusive; ATXN2 expr inh: inconclusive; HepG2 tox: -34.6%; TGFb SMAD3 inh: 15.8µM*

Results for O=c1ccc(-c2ccc(S(=O)(=O)Nc3ccc(F)cc3)s2)n[nH]1 ?
A549 viability: -8.2%; S2 tox: inactive; Nrf2 block: -4.0%; ATXN2 expr inh: 2.8%; HepG2 tox: -1.5%; TGFb SMAD3 inh: 2.3%

Results for COC(=O)C1=C(C)NC2=C(C(=O)c3ccccc32)C1c1cccc(OC)c1 (centres undefined) ?
A549 viability: -26.5%; S2 tox: inactive; Nrf2 block: -4.9%; HepG2 tox: -0.7%; TGFb SMAD3 inh: 3.2%

What do the screens show for `COc1cccc(-n2c(SCC(=O)Nc3ccc4c(c3)OCO4)nc3c([nH]c4ccccc43)c2=O)c1`?
A549 viability: -25.0%; S2 tox: inconclusive; ATXN2 expr inh: 1.4%; HepG2 tox: -5.8%; TGFb SMAD3 inh: 1.1%

Results for O=C(COC(=O)c1ccc([N+](=O)[O-])s1)c1ccc[nH]1 ?
A549 viability: -14.6%; S2 tox: inactive; Nrf2 block: -2.4%; ATXN2 expr inh: -4.6%; HepG2 tox: -42.1%; TGFb SMAD3 inh: 4.5%

Results for CCCC(=O)c1c(NCCO)cc(C)oc1=O ?
A549 viability: 7.1%; S2 tox: inactive; Nrf2 block: -17.6%; ATXN2 expr inh: -4.2%; HepG2 tox: -7.5%; TGFb SMAD3 inh: -11.9%

What do the screens show for `Cc1nn(-c2ccc(Cl)cn2)c2c1C(=O)CC(C)(C)C2Br` (centres undefined)?
A549 viability: 4.3%; S2 tox: inactive; Nrf2 block: -26.0%; ATXN2 expr inh: 1.9%; HepG2 tox: -36.1%; TGFb SMAD3 inh: inconclusive

Results for COc1cc(C(=O)N/N=C(\c2ccccc2)c2ccccn2)cc(OC)c1OC ?
A549 viability: inconclusive; S2 tox: inactive; Nrf2 block: 4.61µM*; ATXN2 expr inh: 2.51µM*; HepG2 tox: -23.8%; TGFb SMAD3 inh: -4.3%

How did COc1ccc(CCNC(=O)Cn2cc(S(=O)(=O)Cc3cccc(Cl)c3)c3ccccc32)cc1OC do in these assays?
A549 viability: inconclusive; Nrf2 block: 20.6µM*; HepG2 tox: 1.9%; TGFb SMAD3 inh: inconclusive

Results for O=C(c1ccc2nsnc2c1)N1CCN(c2ccc([N+](=O)[O-])cc2)CC1 ?
A549 viability: -6.8%; S2 tox: inconclusive; Nrf2 block: 23.1µM*; HepG2 tox: -27.9%; TGFb SMAD3 inh: inconclusive

Bioassay records from PubChem BioAssay.
